Screening data deposited in PubChem BioAssay by National Center for Advancing Translational Sciences (NCATS).
The list is not random: actives were taken first. Their share in the collection is about 3.6%.
A549 viability – kills or reduces viability of A549 cells in Nrf2 counter-screen; 390,000 tested, 0.16% active; Potency, µM (highest dose often 46 µM), usual class: inhibitors; A549 ARE-Fluc cells, CellTiter-Fluor viability, 18-24 h
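A549 ARE_Fluc cells in 5% FBS OPTI-MEM were exposed to compounds in concentration-response for 18-24 h at 37 deg C. Viability was read by CellTiter-Fluor fluorescence (Ex 405/Em 525) after 30 min, before the luciferase read.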
Nrf2 inh – blocks Nrf2 signaling; A549 ARE-Fluc reporter, luciferase luminescence, 18-24 h; Potency, µM (top dose mostly 46 µM), hits mostly inhibitors; 360,000 tested, 2.1% active; AID 504444; further: nearly all actives have a fitted effect of over 60% in size
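Two sequential reads on A549 ARE_Fluc cells exposed to compound for 18-24 h: a CellTiter-Fluor fluorescence read for viability, then a luciferase luminescence read for Nrf2/ARE activity.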
HepG2 viability – HepG2 cytotoxicity, counter-screen for TGF-b inhibitors; AID 588856; HepG2 CAGA-GFP viability, ATP luminescence, 18 h; Potency, µM (series often up to 46.1 µM), most hits filed as cytotoxic; 410,000 tested, 0.76% active
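HepG2 CAGA-GFP cells (1000/well, DMEM with 1% FBS) received compound, then TGF-beta at 500 pg/mL final, and were incubated 18 hours at 37 degrees C. Viability was read by CellTiter-Glo luminescence. Media-only wells were set as complete cell-killing and DMSO as no toxicity.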
Nrf2 activator – Nrf2 pathway activation; 410,000 tested, 0.31% active; Potency, µM (top dose mostly 46.1 µM), actives largely listed as activators; AREc32 ARE-luciferase reporter (MCF7-derived line), luminescence, 24 h; AID 624171; further: nearly all actives have a fitted effect of over 65% in size
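Each well held 1000 AREc32 cells, which were incubated with compound for 24 hr at 37 deg C after overnight attachment, and ARE reporter activity was quantified by firefly luciferase luminescence.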
TGFb inhibitor – TGF-b pathway inhibition; HepG2 CAGA-GFP TGF-b/SMAD3 reporter, GFP fluorescence, 18 h; TGF-beta stimulated, 500 pg/mL final; Potency, µM (series often up to 46.1 µM), actives largely listed as inhibitors; 410,000 tested, 1.2% active; further: nearly all actives have a fitted effect of over 65% in size
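HEPG2 CAGA-GFP reporter cells (1000/well, DMEM with 1% FBS) received compounds, then recombinant TGF-beta at 500 pg/mL final for 18 hours at 37 degrees C. Per-cell GFP summed per well was normalised to unstimulated and stimulated DMSO controls before curve fitting.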
Of the large screens only hits and unclear results are named; the others gave an inactive call. The call rests on the fitted dose curve; in most records, active means well fitted curve in the direction sought with a large enough effect; inconclusive means small, poorly fitted or top-dose-only effect, or another doubt; inactive means no such curve, though single readings can be large; an effect the other way counts as inactive or inconclusive.

C/C(=N\Nc1nccnc1Cl)c1ccc(O)cc1	none
O=C(NCc1cccnc1)c1ccc([N+](=O)[O-])cc1	none
COc1cccc(C(=O)Nc2nc(-c3ccc(S(=O)(=O)N4CCOCC4)cc3)cs2)c1	Nrf2 inh 13µM
CCc1ccc(C(=O)Cn2ncc(Cl)c(Cl)c2=O)cc1	Nrf2 activator 10µM, TGFb inhibitor inconclusive
Nc1ccc2c(c1)[nH]c(=O)c1ccccc12	Nrf2 inh inconclusive
COc1ccc(NC(=O)CCCS(=O)(=O)c2nc(-c3ccc(OC)c(OC)c3)cc(C(F)(F)F)n2)cc1OC	Nrf2 activator inconclusive, TGFb inhibitor 2.5µM
Cc1ccc(C(=O)Nc2nc3c(s2)CCCC3)o1	Nrf2 inh inconclusive, TGFb inhibitor inconclusive
O=C1/C(=C/c2ccc(O)c(O)c2)SC(=S)N1Nc1ccccc1	TGFb inhibitor inconclusive
CC(NCc1cc(Br)ccc1OCC(=O)NCc1ccccc1)c1ccccc1 (centres undefined)	TGFb inhibitor 13µM
CCn1c2c(c(=N)c3ccccc31)CCC2	Nrf2 inh 13µM
O=C1C=CC(=O)N1CCCCCCN1C(=O)C=CC1=O	A549 viability inconclusive, Nrf2 inh inconclusive, TGFb inhibitor 4.5µM
NC(=O)C1CCN(C(=O)CN(C2CCCCC2)S(=O)(=O)c2ccc(F)cc2)CC1	none
CC(=O)OCC(=O)[C@@]12OC(C)(C)O[C@@H]1CC1C3C[C@H](F)C4=CC(=O)C=CC4(C)[C@@]3(F)C(O)CC12C (some centres undefined)	Nrf2 inh inconclusive
CN(Cc1nc2ccc(F)cc2[nH]1)C(=O)C1CCC(=O)N(C2CC2)C1 (centres undefined)	none
Cc1ccc2c(c1)nnn2C1CCN(S(=O)(=O)c2ccc(C(=O)N3C(C)CCCC3C)cc2)CC1 (centres undefined)	A549 viability inconclusive, Nrf2 inh 10.3µM, TGFb inhibitor inconclusive
CCOC(=O)c1cnc2sc3c(n2c1=O)CCCC3	A549 viability inconclusive, Nrf2 inh inconclusive
O=C1c2ccccc2-c2onc3ccc(Oc4ccccc4)c1c23	A549 viability inconclusive, Nrf2 inh inconclusive, Nrf2 activator 7.1µM, TGFb inhibitor inconclusive
COc1ccc(CCNC(=O)c2ccc(N(C)S(=O)(=O)c3ccc(C)cc3)cc2)cc1	Nrf2 inh inconclusive
COCCCN(Cc1ccco1)C(=O)c1cc2c(s1)-c1ccccc1OC2	Nrf2 inh 9.2µM, TGFb inhibitor inconclusive
CC1(Cc2ccc(C(F)(F)F)o2)C(=O)Nc2ccc(-c3cccc(C(F)(F)F)c3)cc21 (centres undefined)	HepG2 viability 18µM, TGFb inhibitor 14µM (no result: A549 viability, Nrf2 inh)
Cc1ccc(/C=C2/Sc3ccccc3N(CC(=O)NCC3CCCO3)C2=O)cc1 (centres undefined)	none
O=C(/C=C/c1ccc(S(=O)(=O)N2CCOCC2)cc1)Nc1cc(F)ccc1F	none
CCCCC(CC)Cn1c(N)c(C#N)c2nc3ccccc3nc21 (centres undefined)	Nrf2 inh inconclusive, HepG2 viability 14.1µM, TGFb inhibitor inconclusive
Cc1ccc(NC(=O)CSc2nnc(NC(=O)c3ccco3)s2)cc1	none
Cc1ccnc(Nc2nc(-c3ccc(O)cc3O)cs2)c1	HepG2 viability 11µM, TGFb inhibitor 11µM
CCN(CC)c1ccc2c(c1)oc(=O)c1c(Cl)cc(=O)oc12	A549 viability inconclusive, HepG2 viability 14µM, Nrf2 activator 8.9µM, TGFb inhibitor inconclusive
CCCC(=O)OCC(=O)NCc1ccc(Cl)cc1	Nrf2 inh inconclusive
CCOc1ccc(CCN2C(=S)N([C@@H](Cc3ccccc3)CN3CCCC3CN3C(=S)NC[C@@H]3Cc3ccccc3)C[C@@H]2Cc2ccc(O)cc2)cc1 (some centres undefined)	none (no result: A549 viability, Nrf2 inh, HepG2 viability, TGFb inhibitor)
O=S(=O)(c1ccc(Cl)s1)N1CCN(C/C=C/c2ccccc2)CC1	Nrf2 inh 10µM, TGFb inhibitor inconclusive
O=C(Nc1ccc(N2CCN(c3ccc(C(F)(F)F)cn3)CC2)nc1)c1cccs1	Nrf2 inh inconclusive, TGFb inhibitor inconclusive
COCCCNC(=O)/C=C1\Sc2ccccc2N(Cc2ccccc2F)C1=O	Nrf2 activator 11.2µM
CN(C)CCCN(Cc1ccccc1)C(=S)Nc1cccc(C(F)(F)F)c1	TGFb inhibitor inconclusive
CCN(c1cccc(C(F)(F)F)c1)S(=O)(=O)c1ccc2c(c1)CCN2C(=O)C1CC1	Nrf2 inh inconclusive, TGFb inhibitor inconclusive
c1ccc(C2[C@H]3CN(Cc4cccnc4)[C@H](c4ccccc4)C34CC2(c2cccnc2)C4)cc1 (some centres undefined)	Nrf2 inh inconclusive, TGFb inhibitor 14µM
Cc1ccc([N+](=O)[O-])cc1-c1[nH]c(-c2ccc(O)c(O)c2)nc1-c1ccccc1	A549 viability inconclusive, Nrf2 inh 21µM, TGFb inhibitor inconclusive
CN1CCN(C2=C(Cl)C(=O)N(C3CCCCC3)C2=O)CC1	TGFb inhibitor 12.6µM
Oc1c(Br)cc(Br)c2cccnc12	Nrf2 inh inconclusive, TGFb inhibitor inconclusive
CCn1c2ccccc2c2cc(CN3CCN(S(=O)(=O)Cc4ccccc4)CC3)ccc21	none
CCOC(=O)C1=C(C)N(CCCC(=O)O)C(=O)NC1c1ccc([N+](=O)[O-])cc1 (centres undefined)	none
CC1=NNC(=O)/C1=C\c1cn(-c2ccccc2)nc1-c1cccs1	Nrf2 inh inconclusive, HepG2 viability 7.9µM, Nrf2 activator inconclusive, TGFb inhibitor 5.6µM
Cc1ccc(-n2ncc(C(=O)Nc3ccc4c(c3)OCO4)c2C2CCN(C(=O)OC(C)(C)C)CC2)c(C)c1	A549 viability inconclusive, TGFb inhibitor inconclusive
Oc1ccc(C[C@H]2CN([C@@H](Cc3cccc(O)c3)CN3CCC[C@@H]3CN3C(=S)NC[C@@H]3Cc3ccccc3)C(=S)N2CC2CCCCC2)cc1	TGFb inhibitor 5µM (no result: A549 viability, Nrf2 inh)
O=C(NCc1cccnc1)c1ccc(NC(=O)c2cccc([N+](=O)[O-])c2)cc1	Nrf2 inh 4.6µM
COc1ccc(NC(=O)CCCOc2ccc(Cl)c(C)c2)cc1S(=O)(=O)N1CCOCC1	A549 viability inconclusive, Nrf2 inh 18µM, TGFb inhibitor inconclusive
O=S(=O)(c1ccccc1)N1CCN(c2ccnc3cc(Cl)ccc23)CC1	Nrf2 inh 23µM, TGFb inhibitor inconclusive
COc1ccc(CN(Cc2ccccc2)C(=O)C2CC2)cc1COc1ccc(NC(C)=O)cc1	Nrf2 inh 20.6µM (no result: HepG2 viability, Nrf2 activator, TGFb inhibitor)
COc1ccc(-c2nc3ccccc3c(=O)n2NC(=O)c2cccnc2Cl)cc1OC	none
NS(=O)(=O)c1ccc(Cc2ncc(C(F)(F)F)cc2Cl)s1	A549 viability inconclusive, Nrf2 inh 20.6µM
COc1cccc(Cn2c3ccc(NC(=O)Cc4cc(OC)ccc4OC)cc3c(=O)n2C)c1	none (no result: A549 viability, Nrf2 inh)
CCc1ccc(C(=O)CN(C#N)c2nc(C)cc(C)n2)cc1	Nrf2 inh inconclusive, HepG2 viability 11µM, TGFb inhibitor inconclusive
